Calls of active or inactive are those of the source.
How the values were obtained:
[1] = tested on: PRMT1 (protein arginine N-methyltransferase 1); assay: PRMT1 binders on small-molecule microarrays, primary screen, biochemical, small-molecule microarray, 635 nm fluorescence (AID 1088); conditions: small-molecule microarray binding, higher = more signal;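 note: binding of Prmt1 protein to compounds spotted on small-molecule microarray slides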
[2] = yeast growth modulation, basal conditions, primary screen, YJM789 clinical isolate, OD600, 24 h (AID 1089);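 note: growth of clinical yeast isolate S. cerevisiae YJM 789 seeded 1000 cells per well; test concentration not given here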; conditions: S. cerevisiae YJM789 growth, higher = more signal, called active from +8 up or from −8 down
[3] = fission yeast growth modulation, primary screen, strain 972, OD600, 24 h, no modulator (AID 1090);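 note: basal condition with compound alone and no growth modifier present; test concentration not given here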; conditions: S. pombe 972 growth, higher = more signal, called active from +8 up or from −8 down
[4] = S. cerevisiae growth modulation with rapamycin, primary screen, strain BY4716, OD600, 96 h (AID 1091); conditions: higher = more signal, called active from +8 up or from −8 down; note: test concentration not given here
[5] = target: Torsin-1A-interacting protein 2 (Homo sapiens) (UniProt Q8NFQ8); assay: LULL1 binders on small-molecule microarray, primary screen, cell lysate, human LULL1 lysate, 635/667 nm fluorescence (AID 1092); conditions: hLULL1 lysate binding, 635 nm fluorescence, higher = more signal;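 note: probe is lysate of COS7 cells overexpressing human LULL1; score merges per-feature 667 nm fluorescence with signal-to-noise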
Sequence of Torsin-1A-interacting protein 2 (Homo sapiens) (Q8NFQ8 whole entry, looked up): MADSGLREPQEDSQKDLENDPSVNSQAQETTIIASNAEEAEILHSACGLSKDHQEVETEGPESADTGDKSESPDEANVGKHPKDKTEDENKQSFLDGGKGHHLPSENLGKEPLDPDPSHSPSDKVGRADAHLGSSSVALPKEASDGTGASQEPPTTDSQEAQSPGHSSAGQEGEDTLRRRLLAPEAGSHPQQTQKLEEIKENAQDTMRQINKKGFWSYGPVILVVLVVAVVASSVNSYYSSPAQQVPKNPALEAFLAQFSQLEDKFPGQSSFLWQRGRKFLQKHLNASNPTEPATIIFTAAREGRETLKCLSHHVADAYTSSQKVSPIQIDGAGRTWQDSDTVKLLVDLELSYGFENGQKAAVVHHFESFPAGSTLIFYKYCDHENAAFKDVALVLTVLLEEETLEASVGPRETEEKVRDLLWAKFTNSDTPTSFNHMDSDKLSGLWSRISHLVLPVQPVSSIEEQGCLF

[6] = E. coli growth modulation, two-sided OD650, primary screen, E. coli filamentation project, strain DRC41, 24 h (AID 1093); conditions: OD650, 24 h, higher = more signal, called active from +8 up or from −8 down;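 note: MC1000 strain lacking acrAB efflux and sulA so SOS filamentation is blocked; test concentration not given here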
[7] = small-molecule microarray binders of probe aLefty2, primary screen, biochemical, biotinylated probe, 635/667 nm fluorescence (AID 1094); conditions: higher = more signal;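 note: score merges spot fluorescence near 667 nm with spot signal-to-noise ratio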
[8] = tested on: Noggin (protein binding on small-molecule microarray); assay: Noggin binders on small-molecule microarray, primary screen, biochemical, 635/667 nm fluorescence (AID 1095); conditions: 635 nm fluorescence, higher = more signal;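 note: score merges 667 nm feature fluorescence with signal to noise over triplicate slides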
[9] = target: Neurogenic locus notch homolog protein 3 (Homo sapiens) (UniProt Q9UM47); assay: NOTCH3 binders on small-molecule microarray, primary screen, biochemical, 635/667 nm fluorescence (AID 1096); conditions: NOTCH3 binding, 635 nm fluorescence, higher = more signal
Sequence of Neurogenic locus notch homolog protein 3 (Homo sapiens) (Q9UM47 whole entry, looked up): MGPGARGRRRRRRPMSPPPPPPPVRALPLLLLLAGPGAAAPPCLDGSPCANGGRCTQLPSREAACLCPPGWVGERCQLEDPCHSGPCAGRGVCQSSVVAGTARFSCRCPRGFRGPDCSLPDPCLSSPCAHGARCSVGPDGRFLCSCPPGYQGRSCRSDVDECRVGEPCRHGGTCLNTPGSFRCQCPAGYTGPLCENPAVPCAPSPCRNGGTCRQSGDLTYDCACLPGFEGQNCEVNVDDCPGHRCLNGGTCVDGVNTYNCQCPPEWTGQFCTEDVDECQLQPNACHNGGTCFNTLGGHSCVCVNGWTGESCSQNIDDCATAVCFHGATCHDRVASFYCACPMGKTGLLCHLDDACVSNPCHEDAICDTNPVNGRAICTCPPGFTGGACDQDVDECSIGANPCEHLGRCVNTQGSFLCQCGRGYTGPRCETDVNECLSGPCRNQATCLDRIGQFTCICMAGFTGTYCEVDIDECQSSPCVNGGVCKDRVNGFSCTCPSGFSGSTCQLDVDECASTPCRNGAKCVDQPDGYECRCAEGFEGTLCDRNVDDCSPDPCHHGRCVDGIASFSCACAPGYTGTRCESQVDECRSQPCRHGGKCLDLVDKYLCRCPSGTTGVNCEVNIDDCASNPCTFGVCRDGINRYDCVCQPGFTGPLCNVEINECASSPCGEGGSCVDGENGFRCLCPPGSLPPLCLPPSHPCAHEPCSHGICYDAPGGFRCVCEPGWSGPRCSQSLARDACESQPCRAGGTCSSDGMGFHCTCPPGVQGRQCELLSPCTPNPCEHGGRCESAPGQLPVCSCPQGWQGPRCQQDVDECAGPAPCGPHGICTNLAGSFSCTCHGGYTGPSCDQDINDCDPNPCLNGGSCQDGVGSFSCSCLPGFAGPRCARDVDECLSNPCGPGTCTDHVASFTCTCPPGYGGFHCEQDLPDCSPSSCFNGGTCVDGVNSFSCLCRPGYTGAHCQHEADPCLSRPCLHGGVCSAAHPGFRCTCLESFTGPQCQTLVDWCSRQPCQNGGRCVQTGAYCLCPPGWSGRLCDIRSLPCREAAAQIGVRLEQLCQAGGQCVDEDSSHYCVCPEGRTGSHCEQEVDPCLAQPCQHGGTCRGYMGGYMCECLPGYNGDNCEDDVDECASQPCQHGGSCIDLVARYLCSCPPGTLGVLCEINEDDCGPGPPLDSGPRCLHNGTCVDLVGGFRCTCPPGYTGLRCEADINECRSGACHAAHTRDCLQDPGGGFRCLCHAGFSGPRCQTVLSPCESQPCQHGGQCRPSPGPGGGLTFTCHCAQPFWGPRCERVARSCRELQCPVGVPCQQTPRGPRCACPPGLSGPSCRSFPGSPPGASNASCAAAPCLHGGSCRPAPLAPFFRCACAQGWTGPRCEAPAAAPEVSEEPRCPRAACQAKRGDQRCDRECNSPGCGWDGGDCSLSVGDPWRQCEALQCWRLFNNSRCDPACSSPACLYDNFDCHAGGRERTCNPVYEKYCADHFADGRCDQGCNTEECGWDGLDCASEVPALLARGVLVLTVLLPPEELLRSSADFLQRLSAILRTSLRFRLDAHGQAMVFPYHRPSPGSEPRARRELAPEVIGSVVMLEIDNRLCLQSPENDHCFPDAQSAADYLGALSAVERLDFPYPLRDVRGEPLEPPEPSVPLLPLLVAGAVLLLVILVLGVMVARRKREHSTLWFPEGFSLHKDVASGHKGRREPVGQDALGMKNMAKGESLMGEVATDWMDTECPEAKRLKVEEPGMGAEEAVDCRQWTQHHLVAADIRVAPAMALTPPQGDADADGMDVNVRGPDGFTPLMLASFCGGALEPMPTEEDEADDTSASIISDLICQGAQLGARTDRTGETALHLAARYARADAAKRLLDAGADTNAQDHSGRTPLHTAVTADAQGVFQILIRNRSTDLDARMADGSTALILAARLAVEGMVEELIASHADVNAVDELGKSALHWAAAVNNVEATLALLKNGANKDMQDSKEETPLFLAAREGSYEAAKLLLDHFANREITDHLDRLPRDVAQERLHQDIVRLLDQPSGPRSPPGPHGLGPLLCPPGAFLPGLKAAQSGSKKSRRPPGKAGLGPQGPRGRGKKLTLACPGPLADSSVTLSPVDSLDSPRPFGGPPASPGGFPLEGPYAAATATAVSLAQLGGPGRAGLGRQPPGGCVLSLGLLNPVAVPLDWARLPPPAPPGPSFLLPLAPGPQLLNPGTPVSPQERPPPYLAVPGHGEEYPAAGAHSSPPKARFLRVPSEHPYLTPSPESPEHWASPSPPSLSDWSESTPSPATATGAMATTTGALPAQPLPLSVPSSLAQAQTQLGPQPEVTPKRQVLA

[10] = small-molecule microarray binders of probe aEGFR, primary screen, biochemical, biotinylated probe, 635/667 nm fluorescence (AID 1097); conditions: higher = more signal;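 note: probe is a biotinylated anti-EGFR antibody binding compounds printed on slides; score combines fluorescence near 667 nm and signal to noise of each spot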

| Structure (SMILES) | composite z-score [1] | z-score [2] | z-score [3] | z-score [4] | composite z-score [5] | z-score [6] | composite z-score [7] | composite z-score [8] | composite z-score [9] | composite z-score [10] |
| --- | --- | --- | --- | --- | --- | --- | --- | --- | --- | --- |
| O=C1[C@H]2[C@H]3[C@H](O)[C@H](O)CC(=NOCc4ccccc4)[C@H]3CC[C@H]2C(=O)N1c1ccc(F)cc1F | -0.129 | -1.3 (inactive) | -0.128 (inactive) | -0.982 (inactive) | -0.089 | 0.358 (inactive) | -0.373 | -0.153 | -0.367 | -0.0936 |
| COCC(=C=CC[C@@H](O)c1ccccc1OCCO)CCO | 0.68 | 0.621 (inactive) | 0.0008 (inactive) | 0.199 (inactive) | 2.36 | 0.71 (inactive) | 0.0378 | 0.436 | 0.442 | -0.0332 |
| CC(=O)OC[C@H]1O[C@H](CC=NOC[C@@H](C)[C@H](OCc2ccccc2)C(C)C)C=C[C@@H]1OC(C)=O | 0.7 | -0.523 (inactive) | -0.0269 (inactive) | -1 (inactive) | -0.299 | -0.186 (inactive) | -0.0345 | 0.259 | -0.14 | -0.0873 |
| COCCOC(=O)N1C(=O)[C@@]2(c3cc(C#Cc4ccc(OC)cc4)ccc31)[C@H](c1ccc(O)cc1)N1[C@H](c3ccccc3)[C@H](c3ccccc3)OC(=O)[C@H]1[C@@H]2C(N)=O | 1.55 | 0.0655 (inactive) | -0.118 (inactive) | -0.0092 (inactive) | 2.93 | 0.04 (inactive) | -0.145 | 0.977 | 1.1 | 0.0026 |
| Cc1cc2c(nc1C)CCCN2CC(C)ON=C1[C@H]2CCn3c(=O)n(-c4ccccc4)c(=O)n3[C@H]2[C@H](O)[C@@H]2O[C@H]12 (stereo not given in full) | 1.51 | -0.706 (inactive) | -0.829 (inactive) | -0.115 (inactive) | 1.42 | -0.414 (inactive) | -0.138 | 0.725 | 1.01 | -0.0141 |
| O=C1[C@H]2[C@H]3[C@H](O)[C@H](O)CC(=NOCc4ccccc4)[C@H]3CC[C@H]2C(=O)N1C[C@@H]1CCCO1 | -0.107 | -0.139 (inactive) | 0.531 (inactive) | -0.351 (inactive) | 0.78 | 0.0096 (inactive) | -0.238 | 0.322 | 0.48 | -0.123 |
| CC1(C)OCC(C(O)C2=CCCCC2=O)CO1 (stereo not given) | 1.56 | 0.209 (inactive) | -0.0255 (inactive) | 0.856 (inactive) | 0.231 | -0.449 (inactive) | -0.0478 | 0.986 | 1.06 | 0.0688 |
| CCc1cc2c(nc1CC)CCN(CCC(C)=NOC[C@@H](O)COCc1ccco1)C2 | 1.54 | -0.907 (inactive) | -0.871 (inactive) | -0.935 (inactive) | -1.51 | 0.903 (inactive) | 0.469 | 1.68 | 1.05 | 0.441 |
| C[C@H]1Cc2c(-c3ccccc3)nc3c(c2CO1)CN(CCOc1ccccc1)CC3 | 1.56 | -0.0387 (inactive) | -1.24 (inactive) | -0.142 (inactive) | 2.3 | 1.91 (inactive) | -0.161 | 0.472 | 1.12 | -0.0114 |
| O=C(CS)NCCCCCNC(=O)[C@@H]1C[C@@H]2C(=O)N[C@@H](Cc3ccccc3)C(=O)N2[C@@H]1c1ccc(O)cc1 | 1.47 | 0.176 (inactive) | -0.321 (inactive) | 0.858 (inactive) | 3.06 | 1.28 (inactive) | -0.0687 | -0.306 | 0.373 | -0.104 |
| CC(CCC(=O)OC[C@H]1O[C@H](C#Cc2ccccc2)C=C[C@@H]1Oc1ccc(C)cc1)=NOC[C@@H](O)[C@H]1O[C@@H]2OC(C)(C)O[C@@H]2[C@H]1O | -0.753 | 0.349 (inactive) | -0.0762 (inactive) | 0.823 (inactive) | 0.563 | 0.142 (inactive) | -0.352 | -0.333 | -1.74 | -0.342 |
| CCCNC(=O)OC[C@H]1O[C@H](CCON=C[C@@H](OC)[C@H](C)C=CCC(=O)OC)C=C[C@@H]1Oc1ccc(OC)cc1 | 1.17 | -1.01 (inactive) | 0.141 (inactive) | -0.0988 (inactive) | 0.524 | 0.294 (inactive) | -0.0519 | 0.194 | -0.31 | -0.136 |
| COc1ccc([Si](C)(C)[C@H]2[C@H](CCO)O[C@@]3(C(=O)N(Cc4cccc(NC(=O)[C@H](C)O)c4)c4ccccc43)[C@@H]2C)cc1 | 1.54 | 1.62 (inactive) | 0.562 (inactive) | 7.56 (inactive) | 2.47 | 1.24 (inactive) | -0.0664 | 1.24 | 1.09 | -0.013 |
| CCOC(=O)[C@H](Cc1ccccc1)NC(=O)CCC1CC(OC(=O)NCc2ccc3c(c2)OCO3)CC2(CCCC(COC(=O)NCC3CCCCC3)O2)O1 (stereo not given in full) | 1.55 | -0.827 (inactive) | 0.455 (inactive) | -0.38 (inactive) | 2.62 | -0.201 (inactive) | -0.157 | 0.742 | 1.11 | 0.0632 |
| COCCCNC(=O)[C@]1(CCC(=O)OC(C)(C)C)N=C(c2ccc(OCCCO)cc2)O[C@@H]1c1ccccc1N=[N+]=[N-] | 1.54 | -0.376 (inactive) | -1.22 (inactive) | 0.719 (inactive) | 3.81 | 0.619 (inactive) | 0.0979 | 0.778 | 1.11 | 0.134 |

From PubChem BioAssay
